Experimental data taken from the supplement of paper PMC10849652.
Of roughly 8,800 targets only a part is listed; those with a hit were picked by preference. About 0.5% of all pairs of compound and target were hits.

Tests used:
Experiment in all cases: log2 fold change, soluble protein after heating vs DMSO (PISA); higher = thermal stabilisation; K562 lysate, 10 uM; active = over 0.2 and 3.5 SD of the protein, either way, in both replicates (recomputed)
[1] = compound: CCCS(=O)(=O)Nc1ccc(F)c(C(=O)c2c[nH]c3ncc(-c4ccc(Cl)cc4)cc23)c1F [vemurafenib]
Summary of the method: (§1)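 Soluble protein was defined as the supernatant remaining after 21,000xg for 90 min, following pooling of heated aliquots and adjustment to 0.5% NP-40 at 4°C. Before that, crude K562 extract at 1 mg/mL protein in PBS pH 7.4 with 1 mM MgCl2 was treated with 10 μM compound for 30 min and heated for 3 min across 48°C-58°C. Quantification used TMTpro 16plex LC-MS/MS with channel sums equalised, and values are log-two fold changes in thermal stability relative to solvent controls from duplicates.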

[2] = compound: CCCS(=O)(=O)Nc1ccc(F)c(C(=O)c2c[nH]c3ncc(Cl)cc23)c1F
Summary of the method: as §1

[3] = compound: CC[C@@H]1C(=O)N(C)c2cnc(Nc3ccc(C(=O)NC4CCN(C)CC4)cc3OC)nc2N1C1CCCC1
Summary of the method: as §1

[4] = compound: CC[C@@H]1C(=O)N(C)c2cnc(Nc3ccc(C(=O)N[C@H]4CC[C@H](N5CCN(CC6CC6)CC5)CC4)cc3OC)nc2N1C(C)C [volasertib]
Summary of the method: as §1

[5] = compound: CCn1c(C(=O)N(C2CC2)C2CC2)cc2c3c(ncn3C)c(Nc3cc(C)n(C)n3)nc21
Summary of the method: as §1

[6] = compound: CCn1cc(-c2ccnc3[nH]c(-c4cccc(CN(C)C)c4)cc23)c(-c2ccc(NC(=O)N(C)C)cc2)n1
Summary of the method: as §1

[7] = compound: CN1CCC(CNc2ccc3ncc(-c4cccc(OC(F)(F)F)c4)n3n2)CC1
Summary of the method: as §1

[8] = compound: CN1CCN(CCOc2cc(OC3CCOCC3)c3c(Nc4c(Cl)ccc5c4OCO5)ncnc3c2)CC1 [saracatinib]
Summary of the method: as §1

[9] = compound: CN1CCN(c2nc(C3=C(c4c[nH]c5ccccc45)C(=O)NC3=O)c3ccccc3n2)CC1 [sotrastaurin]
Summary of the method: as §1

[10] = compound: CN1CC[C@H](c2c(O)cc(O)c3c(=O)cc(-c4ccccc4Cl)oc23)[C@H](O)C1 [alvocidib]
Summary of the method: as §1

[11] = compound: CN1CCc2c(c3ccccc3n2Cc2ccc(C(=O)NO)cc2)C1 [Tubastatin A]
Summary of the method: as §1

[12] = compound: CNC(=O)C1=CC=CC=C1NC2=NC(=NC=C2Cl)NC3=C(C=C(C=C3)N4CCOCC4)OC
Summary of the method: as §1

[13] = compound: CNC(=O)c1ccc(Nc2ncc(C(F)(F)F)c(NCc3nccnc3N(C)S(C)(=O)=O)n2)cc1 [defactinib]
Summary of the method: as §1

[14] = compound: CNc1nc(-c2ccc3c(N)n[nH]c3c2)cc(N2C[C@@H](C(=O)NC3CCCCC3)CC[C@H]2C)n1
Summary of the method: as §1

[15] = compound: COC(=O)N[C@@H](C)CNc1nccc(-c2cn(C(C)C)nc2-c2cc(Cl)cc(NS(C)(=O)=O)c2F)n1 [encorafenib]
Summary of the method: as §1

[16] = compound: COC(=O)[C@H](CCSC)NC(=O)C1=C(C=C(C=C1)NC[C@H](CS)N)C2=CC=CC=C2
Summary of the method: as §1

[17] = compound: COc1cc(Nc2ncc3c(n2)-c2ccc(Cl)cc2C(c2c(F)cccc2OC)=NC3)ccc1C(=O)O [alisertib]
Summary of the method: as §1

[18] = compound: COc1cc2nc(-c3cc(F)ccc3O)nc(N[C@@H]3CNC[C@H]3C(C)(C)O)c2cc1OC
Summary of the method: as §1

[19] = compound: COc1cc2ncnc(Nc3ccc(F)c(Cl)c3)c2cc1OCCCN1CCOCC1 [gefitinib]
Summary of the method: as §1

[20] = compound: CCN(CCCOc1ccc2c(Nc3cc(CC(=O)Nc4cccc(F)c4)[nH]n3)ncnc2c1)CCOP(=O)(O)O [barasertib]
Summary of the method: as §1

Measured: log2 fold change

GORASP1 (UniProt Q9BQQ3)
inactive: [1] 0.011 | [2] -0.016 | [3] -0.065 | [4] 0.092 | [5] -0.019 | [6] -0.025 | [7] 0.08 | [8] 0.03 | [9] 0.016 | [10] -0.052 | [11] -0.035 | [12] 0.018 | [13] 0.008 | [14] -0.071 | [15] 0.108 | [16] -0.009 | [17] -0.037 | [18] 0.076 | [19] 0.016

IMPDH2 (UniProt H0Y4R1)
active: [11] -0.554 | [16] -0.505
inactive: [1] -0.047 | [2] 0.114 | [20] 0.134 | [3] 0.195 | [4] 0.001 | [5] -0.1 | [6] 0.059 | [7] 0.129 | [8] 0.043 | [9] 0.116 | [10] -0.12 | [13] 0.101 | [14] 0.014 | [15] -0.014 | [17] -0.038 | [18] -0.035 | [19] 0.052

HYDIN (UniProt Q4G0P3)
inactive: [1] -0.075 | [2] 0.081 | [3] 0.089 | [4] 0.021 | [5] 0.76 | [8] 0.028 | [11] -0.041 | [13] 0.045 | [14] 0.414 | [15] 0.172 | [16] -0.02 | [18] -0.154

ITPRIP (UniProt Q8IWB1)
Sequence of UniProt Q8IWB1 (Q8IWB1 whole entry, looked up): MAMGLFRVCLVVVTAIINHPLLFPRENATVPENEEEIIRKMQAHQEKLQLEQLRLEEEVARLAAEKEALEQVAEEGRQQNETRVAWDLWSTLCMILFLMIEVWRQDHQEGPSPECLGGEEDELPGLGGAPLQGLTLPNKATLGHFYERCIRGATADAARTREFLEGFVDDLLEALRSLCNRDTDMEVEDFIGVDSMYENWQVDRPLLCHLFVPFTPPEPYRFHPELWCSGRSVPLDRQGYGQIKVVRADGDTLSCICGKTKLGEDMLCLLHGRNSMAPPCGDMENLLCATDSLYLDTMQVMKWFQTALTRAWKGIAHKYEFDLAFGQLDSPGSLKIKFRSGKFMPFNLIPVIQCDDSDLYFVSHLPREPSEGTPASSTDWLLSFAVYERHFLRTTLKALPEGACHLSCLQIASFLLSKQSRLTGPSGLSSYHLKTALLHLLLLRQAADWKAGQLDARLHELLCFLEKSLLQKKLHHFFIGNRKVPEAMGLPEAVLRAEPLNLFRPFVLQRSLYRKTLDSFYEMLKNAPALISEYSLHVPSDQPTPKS
inactive: [8] -0.143 | [14] -0.268
active: [12] 0.994

IRS2 (UniProt Q9Y4H2)
Sequence of UniProt Q9Y4H2 (Q9Y4H2 whole entry, looked up): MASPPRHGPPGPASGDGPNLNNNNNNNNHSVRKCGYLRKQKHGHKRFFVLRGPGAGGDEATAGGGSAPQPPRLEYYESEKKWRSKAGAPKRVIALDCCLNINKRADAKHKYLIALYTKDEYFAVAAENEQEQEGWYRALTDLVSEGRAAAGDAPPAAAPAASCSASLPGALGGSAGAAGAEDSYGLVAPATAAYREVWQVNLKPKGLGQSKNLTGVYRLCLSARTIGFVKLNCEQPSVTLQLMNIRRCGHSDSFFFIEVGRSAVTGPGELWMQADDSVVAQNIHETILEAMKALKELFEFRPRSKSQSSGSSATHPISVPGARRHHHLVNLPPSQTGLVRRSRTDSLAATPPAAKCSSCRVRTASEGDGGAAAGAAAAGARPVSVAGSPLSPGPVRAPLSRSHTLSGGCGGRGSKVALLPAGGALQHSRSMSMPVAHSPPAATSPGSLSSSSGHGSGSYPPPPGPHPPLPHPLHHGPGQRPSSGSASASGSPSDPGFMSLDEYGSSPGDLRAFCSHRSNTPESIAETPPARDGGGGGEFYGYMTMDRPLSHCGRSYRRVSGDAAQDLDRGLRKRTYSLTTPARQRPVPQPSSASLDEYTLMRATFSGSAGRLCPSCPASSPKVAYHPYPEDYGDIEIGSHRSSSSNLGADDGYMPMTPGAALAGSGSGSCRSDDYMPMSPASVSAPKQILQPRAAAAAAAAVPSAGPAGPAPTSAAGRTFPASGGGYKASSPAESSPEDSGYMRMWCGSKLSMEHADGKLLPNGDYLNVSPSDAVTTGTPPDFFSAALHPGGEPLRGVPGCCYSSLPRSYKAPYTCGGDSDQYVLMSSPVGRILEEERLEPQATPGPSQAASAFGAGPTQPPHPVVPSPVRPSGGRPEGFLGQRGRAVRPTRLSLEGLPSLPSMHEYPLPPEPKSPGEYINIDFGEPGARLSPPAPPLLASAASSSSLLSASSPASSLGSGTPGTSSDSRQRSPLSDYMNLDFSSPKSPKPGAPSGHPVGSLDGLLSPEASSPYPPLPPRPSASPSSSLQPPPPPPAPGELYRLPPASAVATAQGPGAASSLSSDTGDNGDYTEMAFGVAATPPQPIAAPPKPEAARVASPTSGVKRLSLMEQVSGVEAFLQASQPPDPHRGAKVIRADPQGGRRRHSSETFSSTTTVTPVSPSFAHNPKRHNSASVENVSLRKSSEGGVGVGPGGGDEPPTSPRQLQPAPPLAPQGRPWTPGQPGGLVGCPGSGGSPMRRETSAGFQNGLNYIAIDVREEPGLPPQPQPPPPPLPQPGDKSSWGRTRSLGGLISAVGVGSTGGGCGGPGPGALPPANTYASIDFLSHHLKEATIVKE
inactive: [2] 0.026 | [20] -0.019 | [4] -0.073 | [5] 0.047 | [6] -0.698 | [7] 0.341 | [8] 0.013 | [9] -0.025 | [10] -0.301 | [11] -0.254 | [12] -0.02 | [14] 0.275 | [17] 0.068 | [18] 0.004 | [19] 0.08

HNRNPL, A0A3B3ITJ4
inactive: [2] 0.087 | [20] 0.14 | [4] -0.072 | [18] 0.032

KIAA0930 isoform 2 (UniProt Q6ICG6)
Sequence of UniProt Q6ICG6 (Q6ICG6 whole entry, looked up): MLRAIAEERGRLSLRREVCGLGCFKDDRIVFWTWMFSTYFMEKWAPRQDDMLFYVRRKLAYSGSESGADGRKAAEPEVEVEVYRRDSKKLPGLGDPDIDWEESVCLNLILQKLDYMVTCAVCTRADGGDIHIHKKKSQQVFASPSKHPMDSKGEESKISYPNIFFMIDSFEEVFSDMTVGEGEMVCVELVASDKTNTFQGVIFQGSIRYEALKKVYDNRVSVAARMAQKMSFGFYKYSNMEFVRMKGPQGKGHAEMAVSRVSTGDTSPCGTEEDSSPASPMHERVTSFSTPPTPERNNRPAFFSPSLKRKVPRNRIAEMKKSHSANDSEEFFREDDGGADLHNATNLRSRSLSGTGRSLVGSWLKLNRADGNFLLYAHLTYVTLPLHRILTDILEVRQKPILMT
inactive: [1] -0.118 | [2] -0.009 | [20] 0.002 | [3] 0.162 | [4] 0.14 | [5] 0.159 | [6] -0.078 | [7] 0.028 | [8] 0.098 | [9] 0.075 | [10] -0.067 | [11] 0.077 | [13] 0.03 | [14] -0.118 | [15] -0.089 | [16] -0.032 | [17] 0.073 | [18] 0.013 | [19] -0.063

KATNBL1 (UniProt Q9H079)
Sequence of UniProt Q9H079 (Q9H079 whole entry, looked up): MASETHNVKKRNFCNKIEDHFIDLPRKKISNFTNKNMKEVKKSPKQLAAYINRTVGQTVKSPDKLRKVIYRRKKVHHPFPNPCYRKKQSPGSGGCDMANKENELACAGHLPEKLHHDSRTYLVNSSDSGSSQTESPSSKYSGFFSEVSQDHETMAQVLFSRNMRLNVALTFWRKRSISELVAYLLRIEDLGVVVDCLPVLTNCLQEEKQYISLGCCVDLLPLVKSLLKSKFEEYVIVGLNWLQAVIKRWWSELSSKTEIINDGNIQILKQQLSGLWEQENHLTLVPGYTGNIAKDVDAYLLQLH
inactive: [1] -0.011 | [2] -0.03 | [3] 0.284 | [4] 0.039 | [6] -0.105 | [7] 0.055 | [8] -0.068 | [9] -0.004 | [10] -0.106 | [12] -0.033 | [13] -0.014 | [14] 0.037 | [15] -0.137 | [16] -0.188 | [17] -0.161 | [18] 0.025 | [19] -0.254

HTT (UniProt P42858)
inactive: [1] -0.083 | [20] 0.044 | [3] -0.063 | [5] 0.052 | [6] -0.039 | [7] 0.152 | [8] -0.033 | [9] 0.01 | [10] 0 | [11] -0.195 | [12] 0.022 | [13] 0.048 | [14] -0.043 | [15] 0.008 | [16] -0.003 | [17] -0.005 | [19] -0.032

HNRNPD (UniProt D6RF44)
inactive: [9] 0.079 | [17] -0.006 | [19] -0.014

GPN2 (UniProt Q9H9Y4)
inactive: [1] -0.027 | [2] 0.026 | [3] -0.098 | [4] -0.028 | [5] 0.072 | [6] 0.009 | [7] 0.019 | [8] 0.003 | [9] 0.021 | [10] -0.034 | [11] -0.027 | [12] -0.004 | [13] 0.112 | [14] -0.007 | [15] 0.19 | [16] -0.038 | [17] 0.008 | [18] -0.038 | [19] -0.001

GYPA, A0A2R8Y7F9
inactive: [20] 0.066 | [6] -0.812 | [7] 0.25 | [10] -0.218

JAK3 (UniProt P52333)
inactive: [1] -0.127 | [2] 0.014 | [20] 0.064 | [4] -0.062 | [6] 0.524 | [7] -0.488 | [9] 0.014 | [10] 0.254 | [13] 0.06 | [18] -0.041

HSPA8 (UniProt E9PN89)
inactive: [2] -0.06 | [20] -0.041 | [3] 0.057 | [4] -0.005 | [5] -0.114 | [6] -0.366 | [7] 0.32 | [8] -0.01 | [9] 0.308 | [10] -0.248 | [11] 0.066 | [12] -0.074 | [14] -0.075 | [15] 0.088 | [16] 0.035 | [17] 0.11 | [18] 0.013 | [19] 0.076

HNRNPM (UniProt M0QZM1)
inactive: [1] -0.027 | [20] 0.229 | [3] 0.171 | [8] -0.066 | [9] -0.054 | [13] 0.073 | [14] 0.128 | [15] 0.006 | [16] -0.025

HOMER3 (UniProt Q9NSC5)
Sequence of UniProt Q9NSC5 (Q9NSC5 whole entry, looked up): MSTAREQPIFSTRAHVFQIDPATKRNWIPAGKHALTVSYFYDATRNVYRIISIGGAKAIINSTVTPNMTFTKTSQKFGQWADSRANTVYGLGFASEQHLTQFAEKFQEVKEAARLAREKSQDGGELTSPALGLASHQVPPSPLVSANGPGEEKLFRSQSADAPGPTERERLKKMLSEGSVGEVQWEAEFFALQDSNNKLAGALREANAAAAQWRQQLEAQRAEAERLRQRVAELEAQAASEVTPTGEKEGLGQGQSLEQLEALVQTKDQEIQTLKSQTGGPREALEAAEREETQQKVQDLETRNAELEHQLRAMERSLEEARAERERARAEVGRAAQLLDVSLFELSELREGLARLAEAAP
inactive: [2] 0.123 | [20] -0.129 | [4] -0.011 | [6] 0.037 | [7] -0.071 | [9] 0.028 | [10] -0.066 | [18] 0.069

GNB4 (UniProt Q9HAV0)
Sequence of UniProt Q9HAV0 (Q9HAV0 whole entry, looked up): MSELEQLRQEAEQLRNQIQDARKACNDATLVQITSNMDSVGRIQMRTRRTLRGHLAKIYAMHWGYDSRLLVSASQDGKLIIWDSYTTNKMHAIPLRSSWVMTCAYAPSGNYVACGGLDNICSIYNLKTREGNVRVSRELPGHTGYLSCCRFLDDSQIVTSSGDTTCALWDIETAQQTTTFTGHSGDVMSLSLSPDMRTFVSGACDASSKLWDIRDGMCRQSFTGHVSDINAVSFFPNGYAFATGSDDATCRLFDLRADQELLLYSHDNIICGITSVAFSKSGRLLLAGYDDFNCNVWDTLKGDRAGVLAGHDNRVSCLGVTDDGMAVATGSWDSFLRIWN
active: [19] -0.364
inactive: [2] 0.089 | [20] -0.046 | [3] -0.018 | [4] -0.036 | [5] 0.016 | [6] 0.001 | [7] 0.166 | [8] -0.165 | [9] -0.04 | [10] -0.114 | [11] -0.002 | [12] -0.091 | [14] 0.01 | [15] -0.01 | [16] 0.141 | [17] -0.168 | [18] 0.095

HECW2 (UniProt Q9P2P5)
Sequence of UniProt Q9P2P5 (Q9P2P5 whole entry, looked up): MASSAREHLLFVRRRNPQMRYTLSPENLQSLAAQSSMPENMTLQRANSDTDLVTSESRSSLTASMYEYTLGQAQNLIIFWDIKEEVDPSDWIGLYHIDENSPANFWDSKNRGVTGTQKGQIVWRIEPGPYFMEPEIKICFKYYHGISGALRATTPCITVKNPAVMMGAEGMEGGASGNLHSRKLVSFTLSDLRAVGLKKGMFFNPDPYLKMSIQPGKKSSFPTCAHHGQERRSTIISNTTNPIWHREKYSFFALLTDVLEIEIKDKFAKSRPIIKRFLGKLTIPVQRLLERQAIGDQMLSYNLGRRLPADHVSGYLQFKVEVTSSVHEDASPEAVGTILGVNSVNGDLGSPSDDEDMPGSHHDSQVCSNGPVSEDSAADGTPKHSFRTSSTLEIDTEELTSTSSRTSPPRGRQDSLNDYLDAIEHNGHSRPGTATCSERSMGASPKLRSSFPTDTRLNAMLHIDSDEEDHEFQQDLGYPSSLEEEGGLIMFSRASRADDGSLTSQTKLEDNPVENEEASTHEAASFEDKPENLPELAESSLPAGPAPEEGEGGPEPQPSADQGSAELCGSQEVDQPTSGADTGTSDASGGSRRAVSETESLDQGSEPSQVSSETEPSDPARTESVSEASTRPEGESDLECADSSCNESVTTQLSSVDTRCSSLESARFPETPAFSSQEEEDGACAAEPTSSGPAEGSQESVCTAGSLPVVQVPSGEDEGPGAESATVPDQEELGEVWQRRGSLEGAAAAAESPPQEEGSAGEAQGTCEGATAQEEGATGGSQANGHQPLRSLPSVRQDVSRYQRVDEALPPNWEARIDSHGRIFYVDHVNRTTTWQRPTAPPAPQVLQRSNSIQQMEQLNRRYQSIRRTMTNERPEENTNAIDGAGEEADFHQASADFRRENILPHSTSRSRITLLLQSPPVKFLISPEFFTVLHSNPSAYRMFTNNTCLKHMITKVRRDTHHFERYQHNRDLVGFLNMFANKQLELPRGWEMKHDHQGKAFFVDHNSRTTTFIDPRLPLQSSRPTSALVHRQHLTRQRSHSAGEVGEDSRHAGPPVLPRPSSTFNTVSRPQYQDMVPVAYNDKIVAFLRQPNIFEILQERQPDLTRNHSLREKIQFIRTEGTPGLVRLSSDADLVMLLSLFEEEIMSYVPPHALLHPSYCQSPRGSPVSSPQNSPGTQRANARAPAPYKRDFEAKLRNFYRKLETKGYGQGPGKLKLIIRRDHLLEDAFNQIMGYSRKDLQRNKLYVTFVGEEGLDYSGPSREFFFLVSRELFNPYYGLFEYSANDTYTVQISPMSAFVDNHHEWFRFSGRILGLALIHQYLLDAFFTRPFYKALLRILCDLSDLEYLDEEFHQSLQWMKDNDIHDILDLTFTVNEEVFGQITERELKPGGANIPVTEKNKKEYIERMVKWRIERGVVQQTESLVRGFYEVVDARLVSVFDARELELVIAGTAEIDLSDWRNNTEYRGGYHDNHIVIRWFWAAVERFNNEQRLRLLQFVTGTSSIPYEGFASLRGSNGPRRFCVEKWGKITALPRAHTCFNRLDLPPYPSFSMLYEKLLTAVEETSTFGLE
inactive: [1] 0.026 | [3] -0.213 | [5] -0.04 | [8] 0.055 | [9] 0.065 | [11] -0.002 | [12] 0.102 | [13] -0.087 | [14] -0.099 | [15] 0 | [16] 0.153 | [17] 0.114 | [19] 0.117

HMGA1 isoform 2 (UniProt P17096)
Sequence of UniProt P17096 (P17096 whole entry, looked up): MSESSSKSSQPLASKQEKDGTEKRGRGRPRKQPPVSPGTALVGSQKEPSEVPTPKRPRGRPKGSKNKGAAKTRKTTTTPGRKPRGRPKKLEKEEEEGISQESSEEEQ
active: [6] 0.875
inactive: [2] 0.019 | [4] 0.034 | [5] 0.027 | [7] -0.339 | [8] 0.053 | [9] -0.106 | [10] 0.289 | [11] 0.102 | [12] 0.085 | [14] 0.034 | [17] -0.255 | [18] -0.038 | [19] -0.442

ISL2 (UniProt Q96A47)
inactive: [20] -0.108 | [5] 0.018 | [8] 0.028 | [9] -0.107 | [10] 0.36 | [11] 0.032 | [12] -0.042 | [14] 0.025
active: [6] 0.832 | [7] -0.397

HDAC3 (UniProt E7ESJ6)
inactive: [2] 0.031 | [4] -0.16 | [18] -0.005
